Screens from PubChem.
Menin MLL FP FL: inhibitors of human menin-MLL interaction, wild-type MLL peptide; Fluorescence polarization, fluorescein-MLL peptide displacement from menin; FP activity change, % at 61.4 µM; 290,000 tested, under 10 active; AID 1766; active = well fitted curve in the direction sought with a large enough effect in the polarisation, not every such curve was filed as active; inconclusive = small, poorly fitted or top-dose-only effect, or effect the other way, or a change in a side signal; inactive = no such curve, though single readings can be large or run the other way; the % refers to the polarisation; note: % of control where 0% means no effect
Menin MLL FP TR: menin-MLL binding inhibition, Texas Red mutant peptide. O00255. Menin + Texas Red MLL mutant peptide, fluorescence polarization. Potency, µM (titrated, usually from 61.6 µM), inactives show top-dose FP activity change, negative = inhibition, actives largely listed as inhibitors. actives 0.23% (n = 270,000). AID 1768; active = well fitted inhibition curve with a large enough effect in the polarisation, with a control signal flat, not every such curve was filed as active; inconclusive = small, poorly fitted or top-dose-only effect, or effect the other way, or a change in a side signal; inactive = no such curve, though single readings can be large or run the other way; the % refers to the polarisation; note: potency is the fitted concentration of half-maximal effect; % of control where 0% means no effect
Target sequence (O00255 whole entry, looked up): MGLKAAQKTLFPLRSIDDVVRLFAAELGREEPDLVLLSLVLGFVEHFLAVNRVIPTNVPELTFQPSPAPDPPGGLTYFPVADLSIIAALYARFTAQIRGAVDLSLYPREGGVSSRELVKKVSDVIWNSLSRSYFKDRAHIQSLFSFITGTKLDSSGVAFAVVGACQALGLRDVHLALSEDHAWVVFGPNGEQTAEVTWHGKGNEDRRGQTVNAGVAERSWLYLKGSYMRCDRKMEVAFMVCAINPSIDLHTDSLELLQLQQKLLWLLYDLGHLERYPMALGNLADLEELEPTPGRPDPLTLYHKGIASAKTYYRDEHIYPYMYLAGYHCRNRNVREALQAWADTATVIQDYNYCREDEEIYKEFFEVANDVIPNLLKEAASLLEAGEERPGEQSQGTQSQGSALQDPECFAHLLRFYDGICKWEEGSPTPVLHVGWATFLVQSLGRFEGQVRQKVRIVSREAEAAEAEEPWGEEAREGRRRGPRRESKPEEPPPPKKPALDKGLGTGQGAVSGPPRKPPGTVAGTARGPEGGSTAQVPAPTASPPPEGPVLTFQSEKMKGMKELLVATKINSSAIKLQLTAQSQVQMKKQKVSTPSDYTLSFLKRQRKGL
ClpP mod: qHTS Assay for Activators of ClpP. ATP-dependent Clp protease proteolytic subunit (Bacillus subtilis (strain 168)), P80244. AID 651965, 2013. Potency, µM (top dose mostly 57.5 µM), for inactives: at the top dose activity change, negative = active. actives 1.9% (n = 340,000). purified B. subtilis ClpP, FRET peptide cleavage, 20 min; active = well fitted falling curve with a large enough effect; inconclusive = small, poorly fitted or top-dose-only effect; inactive = no such curve, though single readings can be large or run the other way; note: potency is the fitted concentration of half-maximal effect; the source files actives as falling curves though it sought activators and does not explain the sign; nearly all actives have a fitted effect of over 65% in size
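Buffer: 100 mM Tris/HCl pH8, 100 mM KCl, 0.05% low protease BSA, 2.5% glycerol, 0.01% Tween-20. ClpP 10 microg/mL final; 20 min RT; delta FRET normalized to ADEP and DMSO controls.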
p53 reactivator: re-activators of mutant p53; H1299 p53-A138V BP100-luciferase reporter, luminescence, 24 h; Potency, µM (doses to about 92.2 µM), inactives show at the highest dose activity change, positive = activation, most hits filed as activators; actives 0.063% (n = 320,000); AID 504706; note: potency is the fitted concentration of half-maximal effect; % of control where 0% means no effect; nearly all actives have a fitted effect of over 45% in size
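H1299 (p53-null), stable ts p53-A138V + BP100-Luc; 1000 cells/well, Opti-MEM/10% FBS; cpd 4 pt, 1:5; 24 h, 37 deg C, 5% CO2; detection reagent 10 min RT; luminescence.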
CXXC DNA block: MLL CXXC-DNA interaction inhibition | Q03164 | MLL-CXXC / FITC-HOXA9 DNA fluorescence polarization | Potency, µM (highest dose often 115 µM), inactives show at the highest dose activity change, negative = inhibition, most hits filed as inhibitors | actives 0.037% (n = 290,000); active = well fitted inhibition curve with a large enough effect in the polarisation, with a control signal flat, not every such curve was filed as active; inconclusive = small, poorly fitted or top-dose-only effect, or effect the other way, or a change in a side signal; inactive = no such curve, though single readings can be large or run the other way; the % refers to the polarisation; note: potency is the fitted concentration of half-maximal effect
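Steps: dispense CXXC domain solution (7 uM) → pin compounds or unlabeled HOX-A9 DNA control → 5 min ambient → add FLSN-HOX-A9 solution (50 nM) → spin → 30 min ambient → fluorescence polarization. Tris pH 7.5/NaCl/DTT/BSA buffer.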
MLL CXXC Fl: inhibitors of human MLL CXXC domain-DNA interaction. actives 70% (n = 200). AID 624160. Potency, µM (doses to about 345 µM), for inactives: at the top dose activity change, negative = inhibition, hits mostly inhibitors. shares compounds with CXXC DNA block. MLL CXXC-DNA binding, fluorescein FP; note: potency is the fitted concentration of half-maximal effect; nearly all actives have a fitted effect of over 80% in size
MLL CXXC TxRed: MLL CXXC-DNA interaction inhibition, Texas Red FP; Potency, µM (series often up to 345 µM), without a hit: at the top dose activity change, negative = inhibition, actives largely listed as inhibitors; shares compounds with CXXC DNA block; actives 40% (n = 200); MLL CXXC-DNA binding, Texas Red fluorescence polarization; AID 624161; note: potency is the fitted concentration of half-maximal effect; % is set by controls: 0 for no effect and ±100 for the full control effect; nearly all actives have a fitted effect of over 75% in size
MLL CXXC TRF: disrupts human MLL CXXC domain binding to DNA by HTRF. MLL CXXC-DNA binding, HTRF, biochemical. shares compounds with CXXC DNA block. actives 30% (n = 210). Potency, µM (series often up to 172 µM), for inactives: at the top dose activity change, negative = inhibition, usual class: inhibitors; note: % is set by controls: 0 for no effect and ±100 for the full control effect; nearly all actives have a fitted effect of over 80% in size
Active calls of the source: *; [ ] = remark or other dose. This is one part of a sample in which hits are shown more often than they occur. Unless noted, calls come from the whole dose curve; as a rule, active = well fitted curve in the direction sought with a large enough effect; inconclusive = small, poorly fitted or top-dose-only effect, or another doubt; inactive = no such curve, though single readings can be large; an effect the other way counts as inactive or inconclusive.

Results for Cc1cccc(C(=O)Nc2cccc(C(=O)OCc3cc(=O)n4ccsc4n3)c2)c1 ?
ClpP mod: -4%

What do the screens show for `Nc1ccc2cc3ccc(N)cc3nc2c1`?
Menin MLL FP FL: inconclusive; Menin MLL FP TR: -15%; CXXC DNA block: inconclusive; MLL CXXC Fl: 1.1µM*; MLL CXXC TxRed: 36µM*; MLL CXXC TRF: inconclusive

What do the screens show for `CC(=O)NC1CCCC1C#N` (stereo not given)?
ClpP mod: 1%

What do the screens show for `CCCOc1cccc(C(=O)NC(=S)Nc2ccc(N3CCN(C)CC3)cc2)c1`?
Menin MLL FP FL: 0; Menin MLL FP TR: -3%; p53 reactivator: -2%; CXXC DNA block: -4%

How did C/C(=N\Nc1nc2ccccc2c(=O)n1O)c1ccco1 do in these assays?
Menin MLL FP FL: -1; Menin MLL FP TR: 17%; p53 reactivator: inconclusive; CXXC DNA block: inconclusive; MLL CXXC Fl: inconclusive; MLL CXXC TxRed: inconclusive; MLL CXXC TRF: inconclusive

Results for O=C(Nc1cc(C(=O)Nc2ccc(S(=O)(=O)O)cc2S(=O)(=O)O)cc(C(=O)Nc2ccc(S(=O)(=O)O)cc2S(=O)(=O)O)c1)Nc1cc(C(=O)Nc2ccc(S(=O)(=O)O)cc2S(=O)(=O)O)cc(C(=O)Nc2ccc(S(=O)(=O)O)cc2S(=O)(=O)O)c1 ?
Menin MLL FP FL: inconclusive; Menin MLL FP TR: inconclusive; ClpP mod: -4%; CXXC DNA block: 3.5µM*; MLL CXXC Fl: 4.5µM*; MLL CXXC TxRed: 11µM*; MLL CXXC TRF: 3.1µM*

How did COc1ccc2occ(C(=O)c3ccc(N)cc3)c2c1 do in these assays?
Menin MLL FP FL: 4; Menin MLL FP TR: 26%; ClpP mod: 0%; p53 reactivator: 9%; CXXC DNA block: inconclusive; MLL CXXC Fl: 37%; MLL CXXC TxRed: 36%; MLL CXXC TRF: -1%

How did Nc1c(C(=O)c2ccccc2)sc2snc(SCC(=O)c3ccccc3)c12 do in these assays?
Menin MLL FP FL: inconclusive; Menin MLL FP TR: inconclusive; ClpP mod: 0%; p53 reactivator: 12%; CXXC DNA block: inconclusive; MLL CXXC Fl: inactive; MLL CXXC TxRed: -5%; MLL CXXC TRF: 11%

What do the screens show for `Cc1ccc2oc3nc(C)c(C(=O)O)cc3c(=O)c2c1`?
Menin MLL FP FL: 2; Menin MLL FP TR: 25%; ClpP mod: 28µM*; p53 reactivator: 4%; CXXC DNA block: 0%

Results for CN(C)c1ccc(N=Nc2ccc(S(=O)(=O)O)cc2)cc1 ?
ClpP mod: 0%

Results for CC(C)C(=O)Nc1ccc(-c2nc3cccnc3o2)cc1 ?
Menin MLL FP FL: 0; Menin MLL FP TR: -26%; ClpP mod: -20%; p53 reactivator: 16%; CXXC DNA block: 13%

What do the screens show for `CCN(CC)c1cc(C)c2cc(NC(=O)c3ccccc3Cl)ccc2n1`?
ClpP mod: -20%

What do the screens show for `Cn1nc(-c2ccc(Cl)cc2)nc2c(=O)n(C)c(=O)nc1-2`?
Menin MLL FP FL: inconclusive; Menin MLL FP TR: inconclusive; ClpP mod: -6%; p53 reactivator: -17%; CXXC DNA block: 32µM*; MLL CXXC Fl: 142µM*; MLL CXXC TxRed: inconclusive; MLL CXXC TRF: 48%

How did COc1cc(C=NCc2ccccc2)ccc1O do in these assays?
ClpP mod: -1%
